About 7,900 targets were measured; listed, in parts, are those with a hit and a random draw of the rest. About 0.6% of all pairs of compound and target were hits. A number with no mark means an inactive call.
Assays:
Assay in all cases: log2 fold change, soluble protein after heating vs DMSO (PISA); higher = thermal stabilisation; K562 cells, 10 uM, 30 min; active = over 0.2 and 3.5 SD of the protein, either way, in both replicates (recomputed)
[1] = compound: CN1CCN(CCOc2cc(OC3CCOCC3)c3c(Nc4c(Cl)ccc5c4OCO5)ncnc3c2)CC1 [saracatinib]
Outline: (§1)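 Aliquots of K562 cells (2×10^6 cells/mL) treated with 10 μM compound for 30 min were heated for 3 min over 48°C-58°C. After pooling and extraction in PBS with 0.5% NP-40 at 4°C, soluble protein from a 21,000xg, 90 min spin was quantified by TMTpro 16plex LC-MS/MS with channel sums equalised. Thermal stability is expressed against control samples, from duplicates, as a log2 fold change.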

[2] = compound: CN1CCN(c2nc(C3=C(c4c[nH]c5ccccc45)C(=O)NC3=O)c3ccccc3n2)CC1 [sotrastaurin]
Outline: as §1

[3] = compound: CN1CC[C@H](c2c(O)cc(O)c3c(=O)cc(-c4ccccc4Cl)oc23)[C@H](O)C1 [alvocidib]
Outline: as §1

[4] = compound: CN1CCc2c(c3ccccc3n2Cc2ccc(C(=O)NO)cc2)C1 [Tubastatin A]
Outline: as §1

[5] = compound: CNC(=O)C1=CC=CC=C1NC2=NC(=NC=C2Cl)NC3=C(C=C(C=C3)N4CCOCC4)OC
Outline: as §1

[6] = compound: CNC(=O)c1ccc(Nc2ncc(C(F)(F)F)c(NCc3nccnc3N(C)S(C)(=O)=O)n2)cc1 [defactinib]
Outline: as §1

[7] = compound: CNCc1ccc(-c2[nH]c3cc(F)cc4c3c2CCNC4=O)cc1 [rucaparib]
Outline: as §1

[8] = compound: CNc1nc(-c2ccc3c(N)n[nH]c3c2)cc(N2C[C@@H](C(=O)NC3CCCCC3)CC[C@H]2C)n1
Outline: as §1

[9] = compound: COC(=O)N[C@@H](C)CNc1nccc(-c2cn(C(C)C)nc2-c2cc(Cl)cc(NS(C)(=O)=O)c2F)n1 [encorafenib]
Outline: as §1

[10] = compound: COC(=O)[C@H](CCSC)NC(=O)C1=C(C=C(C=C1)NC[C@H](CS)N)C2=CC=CC=C2
Outline: as §1

RHOXF2 (UniProt Q9BQY4)
Chain of UniProt Q9BQY4 (Q9BQY4 whole entry, looked up): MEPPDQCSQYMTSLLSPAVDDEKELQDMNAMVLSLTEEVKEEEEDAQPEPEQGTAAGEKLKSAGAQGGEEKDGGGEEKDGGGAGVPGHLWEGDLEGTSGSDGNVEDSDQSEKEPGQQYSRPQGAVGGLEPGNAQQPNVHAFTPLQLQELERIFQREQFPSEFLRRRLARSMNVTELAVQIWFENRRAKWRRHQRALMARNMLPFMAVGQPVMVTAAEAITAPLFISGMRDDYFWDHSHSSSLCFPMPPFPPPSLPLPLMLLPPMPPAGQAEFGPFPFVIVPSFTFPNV
log2 fold change [1]: 0.015
log2 fold change [2]: -0.002
log2 fold change [3]: 0.011
log2 fold change [4]: 0.042
log2 fold change [5]: -0.021
log2 fold change [6]: 0.008
log2 fold change [7]: 0.09
log2 fold change [8]: -0.074
log2 fold change [9]: -0.018
log2 fold change [10]: 0.066

RNF220 (UniProt Q5VTB9)
log2 fold change [1]: 0.012
log2 fold change [2]: 0.022
log2 fold change [3]: -0.066
log2 fold change [4]: 0.066
log2 fold change [5]: -0.008
log2 fold change [6]: -0.059
log2 fold change [7]: -0.043
log2 fold change [8]: -0.038
log2 fold change [9]: 0.031
log2 fold change [10]: 0.015

RPS13 (UniProt P62277)
log2 fold change [1]: -0.149
log2 fold change [2]: 0
log2 fold change [3]: 0.287
log2 fold change [4]: 0.106
log2 fold change [5]: 0.097
log2 fold change [6]: 0.339
log2 fold change [7]: 0.261
log2 fold change [8]: 0.111
log2 fold change [9]: 0.137
log2 fold change [10]: 0.031

RDH11 (UniProt Q8TC12)
log2 fold change [1]: -0.121
log2 fold change [2]: -0.019
log2 fold change [3]: -0.028
log2 fold change [4]: 0.003
log2 fold change [5]: 0.136
log2 fold change [6]: 0.001
log2 fold change [7]: 0.113
log2 fold change [8]: 0.019
log2 fold change [9]: 0.094
log2 fold change [10]: -0.086

SH3GLB2 (UniProt Q9NR46)
log2 fold change [1]: -0.059
log2 fold change [2]: -0.08
log2 fold change [3]: -0.13
log2 fold change [4]: 0.024
log2 fold change [5]: -0.048
log2 fold change [6]: -0.148
log2 fold change [7]: 0.042
log2 fold change [8]: -0.02
log2 fold change [9]: 0.029
log2 fold change [10]: -0.086

SERPINA7 (UniProt P05543)
Chain of UniProt P05543 (P05543 whole entry, looked up): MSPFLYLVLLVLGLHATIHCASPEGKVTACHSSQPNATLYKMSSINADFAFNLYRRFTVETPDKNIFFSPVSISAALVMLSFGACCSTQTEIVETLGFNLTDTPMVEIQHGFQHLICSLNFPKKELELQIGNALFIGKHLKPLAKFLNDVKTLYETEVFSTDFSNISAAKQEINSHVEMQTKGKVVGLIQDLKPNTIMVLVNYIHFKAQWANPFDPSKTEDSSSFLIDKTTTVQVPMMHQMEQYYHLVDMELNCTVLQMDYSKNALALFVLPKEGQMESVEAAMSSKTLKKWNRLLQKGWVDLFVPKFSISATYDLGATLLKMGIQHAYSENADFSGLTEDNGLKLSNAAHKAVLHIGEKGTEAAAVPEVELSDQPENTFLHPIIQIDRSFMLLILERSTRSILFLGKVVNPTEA
log2 fold change [1]: 0.339
log2 fold change [2]: 0.395
log2 fold change [3]: 0.018
log2 fold change [4]: -0.169
log2 fold change [5]: 0.147
log2 fold change [6]: 0.056
log2 fold change [7]: -0.145
log2 fold change [8]: 0.061
log2 fold change [9]: -0.085
log2 fold change [10]: 0.078

RANBP2 (UniProt P49792)
log2 fold change [1]: -0.011
log2 fold change [2]: -0.06
log2 fold change [3]: -0.079
log2 fold change [4]: -0.016
log2 fold change [5]: 0.886
log2 fold change [6]: -0.009
log2 fold change [7]: -0.028
log2 fold change [8]: -0.016
log2 fold change [9]: -0.045
log2 fold change [10]: -0.03

RABGAP1L isoform 3 (UniProt Q5R372)
log2 fold change [1]: 0.063
log2 fold change [2]: -0.042
log2 fold change [3]: -0.001
log2 fold change [4]: -0.059
log2 fold change [5]: 0.018
log2 fold change [6]: -0.055
log2 fold change [7]: -0.05
log2 fold change [8]: -0.005
log2 fold change [9]: 0.078
log2 fold change [10]: 0.035

SEC24A (UniProt O95486)
log2 fold change [1]: 0.002
log2 fold change [2]: -0.055
log2 fold change [3]: -0.071
log2 fold change [4]: 0.03
log2 fold change [5]: 0.032
log2 fold change [6]: -0.013
log2 fold change [7]: 0.002
log2 fold change [8]: -0.033
log2 fold change [9]: 0.091
log2 fold change [10]: -0.009

RBIS (UniProt Q8N0T1)
Chain of UniProt Q8N0T1 (Q8N0T1 whole entry, looked up): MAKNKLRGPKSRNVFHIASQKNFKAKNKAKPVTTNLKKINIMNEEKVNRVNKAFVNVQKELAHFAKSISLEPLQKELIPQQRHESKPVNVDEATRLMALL
log2 fold change [1]: 0.054
log2 fold change [2]: -0.002
log2 fold change [3]: 0.059
log2 fold change [4]: 0.037
log2 fold change [5]: -0.026
log2 fold change [6]: 0.058
log2 fold change [7]: -0.048
log2 fold change [8]: -0.037
log2 fold change [9]: 0.022
log2 fold change [10]: 0.03

RIC8A isoform 3 (UniProt Q9NPQ8)
log2 fold change [1]: 0.008
log2 fold change [2]: -0.223
log2 fold change [3]: -0.157
log2 fold change [4]: 0.108
log2 fold change [5]: -0.096
log2 fold change [6]: -0.175
log2 fold change [7]: 0.198
log2 fold change [8]: -0.087
log2 fold change [9]: 0.287
log2 fold change [10]: -0.12

SHROOM2 (UniProt Q13796)
log2 fold change [1]: -0.118
log2 fold change [2]: 0.128
log2 fold change [3]: 0.071
log2 fold change [4]: 0.283
log2 fold change [5]: -0.29
log2 fold change [6]: 0.059
log2 fold change [7]: -0.049
log2 fold change [8]: 0.08
log2 fold change [9]: -0.136
log2 fold change [10]: 0.1

SLBP (UniProt Q14493)
Chain of UniProt Q14493 (Q14493 whole entry, looked up): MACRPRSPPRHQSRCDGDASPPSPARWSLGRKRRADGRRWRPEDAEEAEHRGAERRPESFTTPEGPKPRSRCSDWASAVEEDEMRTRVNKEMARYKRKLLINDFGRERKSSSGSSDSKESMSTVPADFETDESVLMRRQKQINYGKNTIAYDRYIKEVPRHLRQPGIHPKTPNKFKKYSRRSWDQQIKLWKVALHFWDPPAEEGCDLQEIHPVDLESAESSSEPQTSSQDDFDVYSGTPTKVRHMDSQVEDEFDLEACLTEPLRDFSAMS
log2 fold change [1]: -0.083
log2 fold change [2]: -0.077
log2 fold change [3]: -0.091
log2 fold change [4]: 0.117
log2 fold change [5]: 0.113
log2 fold change [6]: -0.128
log2 fold change [7]: -0.158
log2 fold change [8]: 0.02
log2 fold change [9]: 0.113
log2 fold change [10]: 0

RSL1D1 (UniProt O76021)
log2 fold change [1]: -0.086
log2 fold change [2]: 0.05
log2 fold change [3]: 0.481
log2 fold change [4]: 0.06
log2 fold change [5]: 0.004
log2 fold change [6]: 0.83 (active)
log2 fold change [7]: 0.359
log2 fold change [8]: 0.097
log2 fold change [9]: 0.117
log2 fold change [10]: 0.079

RPA3 (UniProt P35244)
Chain of UniProt P35244 (P35244 whole entry, looked up): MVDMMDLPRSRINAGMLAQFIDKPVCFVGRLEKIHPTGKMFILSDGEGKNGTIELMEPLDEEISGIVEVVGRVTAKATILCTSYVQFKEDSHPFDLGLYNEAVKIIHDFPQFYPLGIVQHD
log2 fold change [1]: 0.015
log2 fold change [2]: -0.014
log2 fold change [3]: -0.04
log2 fold change [4]: 0.022
log2 fold change [5]: 0.181
log2 fold change [6]: -0.054
log2 fold change [7]: -0.048
log2 fold change [8]: 0.015
log2 fold change [9]: 0.06
log2 fold change [10]: 0.014

RBM39 (UniProt Q14498)
Chain of UniProt Q14498 (Q14498 whole entry, looked up): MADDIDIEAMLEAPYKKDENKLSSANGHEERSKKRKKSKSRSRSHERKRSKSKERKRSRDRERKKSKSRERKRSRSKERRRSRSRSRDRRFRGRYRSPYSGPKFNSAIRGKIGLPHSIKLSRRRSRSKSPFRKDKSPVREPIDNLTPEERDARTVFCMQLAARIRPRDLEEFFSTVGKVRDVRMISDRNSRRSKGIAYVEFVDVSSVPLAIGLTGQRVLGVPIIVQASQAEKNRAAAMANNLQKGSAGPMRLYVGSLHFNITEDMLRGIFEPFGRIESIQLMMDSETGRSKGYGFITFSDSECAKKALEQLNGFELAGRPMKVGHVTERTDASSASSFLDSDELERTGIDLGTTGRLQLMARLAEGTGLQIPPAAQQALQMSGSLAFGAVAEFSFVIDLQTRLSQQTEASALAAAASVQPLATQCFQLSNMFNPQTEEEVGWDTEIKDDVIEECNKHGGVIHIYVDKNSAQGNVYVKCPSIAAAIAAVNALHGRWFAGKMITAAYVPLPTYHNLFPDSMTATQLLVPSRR
log2 fold change [1]: -0.027
log2 fold change [2]: -0.089
log2 fold change [3]: 0.028
log2 fold change [4]: 0.026
log2 fold change [5]: -0.303
log2 fold change [6]: -0.16
log2 fold change [7]: 0.072
log2 fold change [8]: -0.183
log2 fold change [9]: 0.08
log2 fold change [10]: 0.011

SDHC (UniProt Q99643)
log2 fold change [1]: 0.074
log2 fold change [2]: -0.201
log2 fold change [3]: -0.006
log2 fold change [4]: -0.134
log2 fold change [5]: 0.04
log2 fold change [6]: -0.062
log2 fold change [7]: -0.012
log2 fold change [8]: -0.159
log2 fold change [9]: 0.029
log2 fold change [10]: 0.159

RIOK2 (UniProt Q9BVS4)
log2 fold change [1]: -0.073
log2 fold change [2]: 0.033
log2 fold change [3]: 0.169
log2 fold change [4]: 0.067
log2 fold change [5]: 0.195
log2 fold change [6]: 0.138
log2 fold change [7]: 0.014
log2 fold change [8]: 0.069
log2 fold change [9]: 0.05
log2 fold change [10]: -0.009

SENP6 (UniProt Q9GZR1)
log2 fold change [1]: 0.028
log2 fold change [2]: -0.008
log2 fold change [3]: -0.062
log2 fold change [4]: 0.063
log2 fold change [5]: -0.018
log2 fold change [6]: -0.131
log2 fold change [7]: 0.003
log2 fold change [8]: -0.034
log2 fold change [9]: 0.016
log2 fold change [10]: 0

SIK3 (UniProt H0Y4E8)
log2 fold change [1]: 0.027
log2 fold change [2]: 0.157
log2 fold change [3]: -0.007
log2 fold change [4]: 0.064
log2 fold change [5]: -0.009
log2 fold change [6]: -0.072
log2 fold change [7]: 0.023
log2 fold change [8]: -0.114
log2 fold change [9]: 0.056
log2 fold change [10]: 0.01

RPS9 (UniProt P46781)
log2 fold change [1]: -0.044
log2 fold change [2]: -0.015
log2 fold change [3]: 0.237
log2 fold change [4]: 0.119
log2 fold change [5]: 0.083
log2 fold change [6]: 0.226
log2 fold change [7]: 0.108
log2 fold change [8]: 0.095
log2 fold change [9]: 0.118
log2 fold change [10]: -0.027

SACM1L (UniProt Q9NTJ5)
log2 fold change [1]: 0.004
log2 fold change [2]: 0.003
log2 fold change [3]: -0.098
log2 fold change [4]: -0.026
log2 fold change [5]: 0.042
log2 fold change [6]: -0.08
log2 fold change [7]: -0.062
log2 fold change [8]: 0.007
log2 fold change [9]: 0.034
log2 fold change [10]: -0.046

SAFB2 (UniProt Q14151)
Chain of UniProt Q14151 (Q14151 whole entry, looked up): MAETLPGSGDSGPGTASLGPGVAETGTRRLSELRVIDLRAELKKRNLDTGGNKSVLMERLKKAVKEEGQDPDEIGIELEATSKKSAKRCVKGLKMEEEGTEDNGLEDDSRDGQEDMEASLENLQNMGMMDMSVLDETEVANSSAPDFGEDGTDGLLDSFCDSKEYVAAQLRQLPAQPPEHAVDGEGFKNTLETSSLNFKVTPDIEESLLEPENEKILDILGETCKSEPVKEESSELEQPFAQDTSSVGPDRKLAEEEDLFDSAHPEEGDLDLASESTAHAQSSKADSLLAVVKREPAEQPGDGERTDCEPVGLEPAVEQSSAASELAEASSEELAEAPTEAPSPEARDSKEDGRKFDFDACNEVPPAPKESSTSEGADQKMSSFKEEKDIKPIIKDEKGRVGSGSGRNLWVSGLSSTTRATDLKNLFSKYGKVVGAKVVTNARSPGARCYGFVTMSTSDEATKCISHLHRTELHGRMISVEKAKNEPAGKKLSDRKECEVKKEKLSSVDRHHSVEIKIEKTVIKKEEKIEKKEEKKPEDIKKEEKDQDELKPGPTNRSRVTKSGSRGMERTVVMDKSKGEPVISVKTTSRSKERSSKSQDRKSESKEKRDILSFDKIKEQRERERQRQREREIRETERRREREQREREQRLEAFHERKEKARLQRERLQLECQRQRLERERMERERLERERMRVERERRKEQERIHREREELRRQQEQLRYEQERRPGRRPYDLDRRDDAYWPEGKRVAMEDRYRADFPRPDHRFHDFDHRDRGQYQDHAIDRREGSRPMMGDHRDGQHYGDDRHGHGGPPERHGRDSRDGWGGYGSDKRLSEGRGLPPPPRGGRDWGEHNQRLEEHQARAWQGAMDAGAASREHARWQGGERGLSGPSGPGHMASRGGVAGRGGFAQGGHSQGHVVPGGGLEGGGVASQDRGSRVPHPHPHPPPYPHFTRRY
log2 fold change [1]: -0.055
log2 fold change [2]: -0.028
log2 fold change [3]: 0.149
log2 fold change [4]: -0.048
log2 fold change [5]: -0.022
log2 fold change [6]: 0.144
log2 fold change [7]: 0.1
log2 fold change [8]: -0.067
log2 fold change [9]: 0.029
log2 fold change [10]: -0.005

RHEB (UniProt Q15382)
Chain of UniProt Q15382 (Q15382 whole entry, looked up): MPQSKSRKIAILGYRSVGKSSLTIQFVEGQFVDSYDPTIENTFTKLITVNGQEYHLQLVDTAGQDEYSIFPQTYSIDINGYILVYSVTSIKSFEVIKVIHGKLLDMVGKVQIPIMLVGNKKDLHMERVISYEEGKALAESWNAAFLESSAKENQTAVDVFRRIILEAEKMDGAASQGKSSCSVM
log2 fold change [1]: 0.047
log2 fold change [2]: 0.04
log2 fold change [3]: -0.008
log2 fold change [4]: -0.054
log2 fold change [5]: -0.032
log2 fold change [6]: 0.002
log2 fold change [7]: -0.084
log2 fold change [8]: -0.011
log2 fold change [9]: 0.025
log2 fold change [10]: 0

RBM26 isoform 2 (UniProt Q5T8P6)
Chain of UniProt Q5T8P6 (Q5T8P6 whole entry, looked up): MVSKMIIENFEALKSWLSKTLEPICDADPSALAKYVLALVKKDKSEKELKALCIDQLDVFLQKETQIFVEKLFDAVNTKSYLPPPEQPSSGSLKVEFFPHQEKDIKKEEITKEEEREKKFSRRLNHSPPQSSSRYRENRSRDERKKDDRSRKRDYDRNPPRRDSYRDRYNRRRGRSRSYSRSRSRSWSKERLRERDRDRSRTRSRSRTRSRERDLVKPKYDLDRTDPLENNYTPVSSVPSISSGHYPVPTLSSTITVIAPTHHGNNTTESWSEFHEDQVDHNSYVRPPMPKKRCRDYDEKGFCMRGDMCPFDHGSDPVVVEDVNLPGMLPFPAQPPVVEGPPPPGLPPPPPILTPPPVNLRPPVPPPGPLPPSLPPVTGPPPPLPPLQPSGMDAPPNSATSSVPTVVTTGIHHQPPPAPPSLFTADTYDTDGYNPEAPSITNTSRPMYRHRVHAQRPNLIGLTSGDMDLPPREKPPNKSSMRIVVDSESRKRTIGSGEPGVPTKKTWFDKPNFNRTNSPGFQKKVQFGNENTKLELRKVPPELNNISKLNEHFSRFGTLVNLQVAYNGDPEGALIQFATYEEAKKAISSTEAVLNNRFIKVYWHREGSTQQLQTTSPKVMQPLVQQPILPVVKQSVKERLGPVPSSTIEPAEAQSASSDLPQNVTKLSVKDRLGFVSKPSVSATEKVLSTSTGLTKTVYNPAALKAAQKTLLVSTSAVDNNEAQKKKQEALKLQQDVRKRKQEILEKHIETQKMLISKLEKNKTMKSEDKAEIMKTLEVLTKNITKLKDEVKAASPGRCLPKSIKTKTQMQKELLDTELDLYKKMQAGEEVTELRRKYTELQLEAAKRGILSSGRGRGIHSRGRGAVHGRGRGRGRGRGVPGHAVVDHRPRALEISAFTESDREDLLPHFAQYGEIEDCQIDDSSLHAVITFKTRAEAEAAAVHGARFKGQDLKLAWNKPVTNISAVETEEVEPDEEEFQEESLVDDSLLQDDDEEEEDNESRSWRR
log2 fold change [1]: -0.01
log2 fold change [2]: -0.193
log2 fold change [3]: -0.226
log2 fold change [4]: 0.094
log2 fold change [5]: -0.074
log2 fold change [6]: -0.489 (active)
log2 fold change [7]: -0.039
log2 fold change [8]: 0.025
log2 fold change [9]: 0.03
log2 fold change [10]: -0.032

SEC23IP (UniProt Q9Y6Y8)
Chain of UniProt Q9Y6Y8 (Q9Y6Y8 whole entry, looked up): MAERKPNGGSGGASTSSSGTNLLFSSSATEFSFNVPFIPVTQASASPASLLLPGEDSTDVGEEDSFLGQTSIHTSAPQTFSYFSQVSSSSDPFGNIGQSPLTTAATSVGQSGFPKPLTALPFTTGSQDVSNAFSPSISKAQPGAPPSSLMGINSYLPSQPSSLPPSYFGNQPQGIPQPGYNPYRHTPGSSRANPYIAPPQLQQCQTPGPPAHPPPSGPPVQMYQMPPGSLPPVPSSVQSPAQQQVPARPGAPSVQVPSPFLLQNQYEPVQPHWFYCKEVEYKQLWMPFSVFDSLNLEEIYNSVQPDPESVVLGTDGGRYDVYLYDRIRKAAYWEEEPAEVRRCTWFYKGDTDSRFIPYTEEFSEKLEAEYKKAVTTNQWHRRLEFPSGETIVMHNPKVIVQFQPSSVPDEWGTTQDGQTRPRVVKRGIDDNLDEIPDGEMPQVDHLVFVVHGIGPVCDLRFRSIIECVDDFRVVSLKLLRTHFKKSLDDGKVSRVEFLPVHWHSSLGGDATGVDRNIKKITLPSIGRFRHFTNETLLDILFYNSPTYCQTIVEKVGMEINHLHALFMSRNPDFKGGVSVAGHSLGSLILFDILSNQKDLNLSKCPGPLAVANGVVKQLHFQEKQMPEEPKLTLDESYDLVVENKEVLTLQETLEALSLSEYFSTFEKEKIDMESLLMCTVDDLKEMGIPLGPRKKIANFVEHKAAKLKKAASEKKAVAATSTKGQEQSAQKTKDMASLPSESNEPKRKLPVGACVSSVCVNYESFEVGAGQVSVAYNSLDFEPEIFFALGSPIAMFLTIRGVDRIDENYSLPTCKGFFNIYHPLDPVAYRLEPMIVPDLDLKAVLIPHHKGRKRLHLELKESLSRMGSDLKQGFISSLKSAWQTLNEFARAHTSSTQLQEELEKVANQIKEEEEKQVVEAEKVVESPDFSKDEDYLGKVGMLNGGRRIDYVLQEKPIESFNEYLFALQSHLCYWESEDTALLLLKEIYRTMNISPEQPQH
log2 fold change [1]: -0.097
log2 fold change [2]: -0.048
log2 fold change [3]: -0.157
log2 fold change [4]: 0.043
log2 fold change [5]: -0.092
log2 fold change [6]: -0.156
log2 fold change [7]: -0.019
log2 fold change [8]: -0.045
log2 fold change [9]: 0.058
log2 fold change [10]: 0.025

RUFY3 isoform 3 (UniProt Q7L099)
log2 fold change [1]: -0.054
log2 fold change [2]: -0.036
log2 fold change [3]: -0.133
log2 fold change [4]: 0
log2 fold change [5]: -0.029
log2 fold change [6]: -0.028
log2 fold change [7]: 0.105
log2 fold change [8]: -0.255
log2 fold change [9]: -0.017
log2 fold change [10]: -0.059

From the supplement of paper PMC10849652
